# Results from PubChem BioAssay (NCATS).
# Results filed as inconclusive are left out. Where a call stands in place of a potency, no number is given. Values without a mark were called inactive. Active and inactive are the calls of the source. Calls come from the whole dose curve; as a rule, active = well fitted curve in the direction sought with a large enough effect; inconclusive = small, poorly fitted or top-dose-only effect, or another doubt; inactive = no such curve, though single readings can be large; an effect the other way counts as inactive or inconclusive. Residues, ends and D or L forms follow the SMILES beside them. *: point of attachment. Cbz = O=C(OCc1ccccc1)*
# Experiment: HTS Assay for Allosteric Antagonists of the Human D2 Dopamine Receptor: Hit Validation in HTRF (AID 624455); note: potency is the fitted concentration of half-maximal effect;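 note: stable D1 dopamine receptor cell line scored for blocking the D1 response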
# Conditions: Cells stably expressing D1 dopamine receptor, inhibition mode; series mostly up to 46.1 µM
# How it was run: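 Inhibition of the D1-mediated response is measured by HTRF in cells that stably express the D1 dopamine receptor. Compounds reaching this step are hits from calcium-flux antagonism testing at EC80 dopamine in inducible Hek293 Trex D2 cells.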
row,Compound,Potency
1,O=c1[nH]c(=O)c2nc3ccccc3nc2[nH]1,inactive
2,NCCC1CCCC(CCN)N1 (stereo not given),inactive
3,O=C(O)/C(=C/c1c(C(=O)O)[nH]c2cc(Cl)cc(Cl)c12)c1ccccc1,inactive
4,COc1ccc(CCN(C)CCc2ccc(OC)c(OC)c2)cc1OC,inactive
5,CC(C)[C@H](NC(=O)OCc1ccccc1)C(=O)N[C@H](C=O)Cc1ccccc1 (Cbz-Val-Phe-aldehyde),inactive
6,CCn1c(=O)[nH]c2cc(Cl)c(Cl)cc21,inactive
7,COc1cc2c(CCNC(C)=O)c[nH]c2cc1O,inactive
8,COc1cc(/C=C(\C#N)C(=O)c2ccc(O)c(O)c2)cc(I)c1O,inactive
9,CCN1C(=O)C=CC1=O,inactive
10,NC(C(=O)N[C@@H]1C(=O)N2C(C(=O)O)=C(Cl)CS[C@H]12)c1ccccc1 (stereo not given in full),inactive
11,O=c1ccn([C@@H]2O[C@H](COP(=O)(O)OP(=O)(O)O)[C@@H](O)[C@H]2O)c(=O)[nH]1,inactive
12,NCCCNCCCCNCCCN,4610 nM (active)
13,CCCc1c(-c2ccc(O)cc2)nn(-c2ccc(O)cc2)c1-c1ccc(O)cc1,inactive
14,CN(C)C(=O)/N=N/C(=O)N(C)C,inactive
15,NCC(O)c1ccc(O)c(O)c1 (stereo not given),1160 nM (active)
16,CNc1cc(NS(=O)(=O)c2ccc(N)cc2)nc(NC)n1,inactive
17,CCCCC[C@H](CC(=O)NO)C(=O)N[C@H](C(=O)N1CCC[C@H]1CO)C(C)C,inactive
18,O=C(O)C1CCCNC1 (stereo not given),inactive
19,COC(=O)C1=C(C)NC(C)=C([N+](=O)[O-])C1c1ccccc1C(F)(F)F (stereo not given),inactive
20,C/C(=C\c1ccc(C(=O)O)cc1)c1ccc2c(c1)C(C)(C)CCC2(C)C,inactive
21,Oc1ccc(Cn2cc[nH]c2=S)cc1,inactive
22,O=C(O)C1CCNCC1,inactive
23,CC(N)(C(=O)O)c1ccc(C(=O)O)cc1 (stereo not given),inactive
24,Nc1ccc(CCNc2ncnc3c2ncn3C2OC(CO)C(O)C2O)cc1 (stereo not given),inactive
25,CN(C)S(=O)(=O)c1ccc2c(c1)/C(=C/c1cc3c([nH]1)CCCC3)C(=O)N2,inactive
26,NCCCCN,inactive
27,CC(=O)C(C)=O,inactive

# Experiment: qHTS assay for environmental chemicals that activate the Aryl hydrocarbon Receptor (AhR) signaling pathway (AID 651777); note: nearly all actives have a fitted effect of over 15% in size
# Conditions: 1A2-DRE human hepatoma cells, luciferase, 24 h; hits give high values
# How it was run: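 Stable CYP1A2 promoter/DRE-luciferase human hepatoma line treated 24 hr; One-Glo luminescence, 30 min RT.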
row,Compound,activation [%]
1,CCCc1c(-c2ccc(O)cc2)nn(-c2ccc(O)cc2)c1-c1ccc(O)cc1,-1.12
2,C/C(=C\c1ccc(C(=O)O)cc1)c1ccc2c(c1)C(C)(C)CCC2(C)C,0.324
3,CC(=O)C(C)=O,-0.684
